For orientation: inhibition means the drop in the measured response relative to a control, in per cent.

Screen size: about 1,400 compounds; about 380 (27%) were called active. This is one part of the list. Unmarked numbers belong to inactive results.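 How the source made its calls: active means mean inhibition above 50% across duplicate retests at 10 µM; inactive means the rest.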

A short description of this experiment: yeast NALP1 reporter signal suppression – S. cerevisiae, luminescence, single concentration, NALP1 inhibitor project, confirmation (AID 488841).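 Further: plate controls were DMSO in galactose medium for no effect and cells in plain SD medium for full effect.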 As to conditions: S. cerevisiae NALP1/ASC/Caspase-1 reporter, beta-gal luminescence; at 10 µM; stronger effect = higher value.
For the compound `O=C(c1ccccc1)c1ccc(OCC(O)CNC2CCCc3ccccc32)cc1` (stereo unspecified), the inhibition was 32.6%. As for `O=P(CCCCCCCCCP(=O)(c1ccccc1)c1ccccc1)(c1ccccc1)c1ccccc1`, the inhibition is 39%. `CC(C)CN=Cc1c(O)c([N+](=O)[O-])cc2oc3c(c12)CCCC3`: the inhibition was 35.5%. Turning to `O=C1c2ccccc2C(Nc2ccc(Cl)cn2)N1Cc1ccccc1` (stereo unspecified), the inhibition is 55.5% (active). For `COc1cc(/C=C2/CCc3ccccc3C2=O)cc(OC)c1OC`, the inhibition was 53% (active). Consider `C/C(=N\N1CCN(c2ccc(Cl)cc2)CC1)c1ccco1`, for which the inhibition was 23.6%. Take `CC(C)C(C)NC(=O)COc1ccc(S(=O)(=O)N2CCOCC2)cc1[N+](=O)[O-]` (stereo unspecified): the inhibition was 10.1%. In the case of `Cc1cccc(/C=C/C(=O)c2ccc(NC3=NCCCS3)cc2)c1`, the inhibition is 62% (active). With `CNC(=O)C(NC(=O)c1ccccc1)=C(C)C`, the inhibition is 30.4%.

As for `COc1ccc(NC(=O)CC2Sc3ncnn3C2=O)cc1` (stereo unspecified), the inhibition is 59% (active).

Regarding `CCC(=O)N1CCc2cc(S(=O)(=O)N3CCc4ccccc43)ccc21`, the inhibition is 10.5%. In the case of `Cc1cccc(/C(N)=N/OC(=O)c2ccc(Cl)cc2Cl)c1` it was 21.6%; in that of `Oc1c(Br)cc(Br)cc1C=Nc1ccc2c(c1)OCO2`, 48.6%; in that of `O=C(CSCc1cccc(Cl)c1)Nc1ccccc1-c1ccccc1`, 35%. Consider `COc1cc(N2C(=O)CSC2=S)cc(OC)c1OC`, for which the inhibition is 78.7% (active). In the case of `Cc1ccc(C(=O)c2c(NC(=O)c3ccncc3)sc3c2CCCC3)cc1`, the inhibition was 51% (active).

For `Cc1ccc(C(=O)NCc2ccco2)cc1S(=O)(=O)Nc1cccc(Cl)c1`, the inhibition is 25.1%. For `COC(=O)CSC1=C(C#N)C(=O)NC(c2ccccc2)S1` (stereo unspecified), the inhibition is 28.1%.

In the case of `COc1ccc(OCCCC(=O)NCCc2ccccc2)cc1`, the inhibition is 60.8% (active). Turning to `NC(=O)c1ncc(C(F)(F)F)cc1Oc1ccc(C(F)(F)F)cc1`, the inhibition was 28.9%.

As for `CCN1CCN(C(=S)Nc2ccc(Cl)c(Cl)c2)CC1`, the inhibition was 37%.

With `CCOCC(O)CNC(=O)c1ccc(OC2CCN(C(=O)c3cccnc3)CC2)cc1` (stereo unspecified), the inhibition is 29.6%.

Regarding `CCOC(=O)C1CCCCN1Cc1ccc(F)c(Br)c1` (stereo unspecified), the inhibition was 31.7%. Take `CCOc1cc(CNC2CCCC2)cc(Cl)c1OCc1ccc(F)cc1`: the inhibition is 50.7% (active).

`O=C(Nc1ccc(Cl)cc1)C1=Cc2ccccc2OC1`: the inhibition was 48.8%. With `O=C(NNC(=O)c1ccc(-c2ccccc2)cc1)Nc1ccc(F)cc1F`, the inhibition is 20.4%. For the compound `c1ccc(Nc2ccccn2)cc1`, the inhibition was 27.3%. For the compound `O=[N+]([O-])c1ccc(O)c2ncccc12`, the inhibition is 93.5% (active). In the case of `CC(C)NCCOCCOc1ccc(Cl)cc1Br`, the inhibition is 35.1%.

With `O=C(NC(Cc1c[nH]c2ccccc12)C(=O)O)/C(=C\c1ccc2c(c1)OCO2)NC(=O)c1ccccc1` (stereo unspecified), the inhibition was 32.5%.

Turning to `O=C1C=CC(=O)N1c1ccc(OC(F)F)cc1`, the inhibition was 59.8% (active). In the case of `Cc1n[nH]c(C)c1S(=O)(=O)N1CCN(C2CCCCC2)CC1`, the inhibition was 16.5%. In the case of `C/C(=N\N(C)C)C1=C(O)c2ccccc2C1=O`, the inhibition was 29.9%. Turning to `CS/C(=N\S(=O)(=O)c1cccs1)Nc1ccc(Br)cc1F`, the inhibition is 52% (active). For the compound `O=C(CN1CCSC1=NCc1ccccc1)c1ccc(Cl)c(Cl)c1`, the inhibition was 52.2% (active). In the case of `CC(C)CC(=O)N1CCN(S(=O)(=O)c2ccccc2)CC1` it was 24.9%; in that of `CCN1CCN(c2cc(C(C)C)nc3c(-c4ccccc4)c(C)nn23)CC1`, 40.4%; in that of `Cc1cccc(C)c1NC(=O)CSc1nc2ccccc2c(=O)[nH]1`, 31.1%. Regarding `Cc1c(-c2nc(N)nc(Nc3ccccc3)n2)oc2ccccc12`, the inhibition is 37.3%. For `CCCCn1cnc2c1c(=O)[nH]c(=O)n2CCCC`, the inhibition was 21.8%. In the case of `Cc1oc(C(=O)O)cc1COc1ccc2c3c(c(=O)oc2c1)CCC3` it was 14.6%; in that of `CCOc1ccc2nc(SC3CC(=O)N(c4cccc(OC)c4)C3=O)sc2c1` (stereo unspecified), 32.1%. `COc1ccccc1NC(=O)c1ccc(C)s1`: the inhibition is 38.7%. Consider `Cc1ccc(NC(=O)N(C2CCCCC2)C(C)c2cccnc2)cc1C` (stereo unspecified), for which the inhibition is 32.9%. On to `N=c1ccn(Cc2ccc(Cl)cc2Cl)cc1`, for which the inhibition is 35.2%. `Cc1cccc(NC(=O)c2ccc(C3SCC(=O)N3CCc3ccccc3)cc2)c1C` (stereo unspecified): the inhibition is 48.8%. Consider `O=C(NCCCn1ccnc1)c1ccc(Br)o1`, for which the inhibition was 22.2%. For the compound `O=C1/C(=C/c2ccco2)Cc2ccccc21`, the inhibition was 38.1%.

`CCCCOc1ccc(C(=O)CCN2CCCCC2)cc1`: the inhibition was 41.4%. For the compound `O=[N+]([O-])c1ccc(-c2ccn[nH]2)o1`, the inhibition is 39%. `CCCNC(=O)c1nnsc1S(=O)(=O)c1ccc(Cl)cc1`: the inhibition is 95% (active). For the compound `Cc1cc(C(=O)COC(=O)c2ccc[nH]c2=O)c(C)n1-c1ccc(F)cc1`, the inhibition is 39%. Take `O=C1C2C3C=CC(C2C(=O)N1CCCO)C1C2C(=O)N(CCCO)C(=O)C2C31` (stereo unspecified): the inhibition was 17.4%. Regarding `CN(C)C(=N)c1n[nH]nc1SCc1ccccc1`, the inhibition is 19.9%. Consider `COc1ccnc(N2CCN(c3ccccc3)CC2)c1C#N`, for which the inhibition was 53.9% (active). Take `Clc1ccc(Cn2c(/C=C/c3ccco3)nc3ccccc32)cc1`: the inhibition is 29.2%. On to `O=C(CON=C1c2ccccc2-c2ccccc21)NC12CC3CC(CC(C3)C1)C2`, for which the inhibition was 30.6%.

Take `Cc1cc(Br)ccc1OCCCCN1CCC(C)CC1`: the inhibition was 52.2% (active). In the case of `O=C(Nc1nc2ccccc2s1)C1c2ccccc2Oc2ccccc21` it was 45.9%. Take `CNc1ccccc(-c2ccc3ccccc3n2)c1=O`: the inhibition is 24.8%. `CN(C)CCN(Cc1ccccc1)c1nccc(N(C)C)c1C#N`: the inhibition is 25.1%.

For `COc1cc(OC)nc(-n2ncc(Br)c(Br)c2=O)n1`, the inhibition was 50% (active). Turning to `S=C(NCCCc1ccccc1)Nc1ccc(Cl)cc1`, the inhibition is 86.3% (active). On to `O=C(/C=C\Nc1cccc(F)c1)c1cccs1`, for which the inhibition is 31.6%. Consider `O=C1Cc2ccccc2C(=O)N1OCc1ccc(Cl)cc1Cl`, for which the inhibition is 26.8%.

With `C=CCNc1oc(COc2ccc(C)cc2)nc1C#N`, the inhibition is 47.8%. For the compound `OC(CN1CCCCC1)Cn1c2ccc(Cl)cc2c2cc(Cl)ccc21` (stereo unspecified), the inhibition was 52.5% (active). Take `O=C(/C=N/O)Nc1cccnc1`: the inhibition was 19.7%. In the case of `COCC(=O)OCC(=O)Nc1cc(C(C)(C)C)nn1-c1ccccc1` it was 25.4%. In the case of `COc1ccc(/C=C/C(=O)Nc2ccc3c(c2)CCC3)cc1OC` it was 79.2% (active); in that of `O=S(=O)(CC(CN1CCCC1)N1CCCC1)c1ccc2ccccc2c1` (stereo unspecified), 21.4%; in that of `C=C1SC(Nc2c(C)cccc2C)=NC12CCCCC2`, 29.4%. For the compound `Cn1c(=O)c([N+](=O)[O-])c(-n2cnc3ccccc32)c2ccccc21`, the inhibition is 37%. With `COC(=O)c1ccc(C(=O)OC)c(NC(=O)COC(=O)C2CCCCC2)c1`, the inhibition is 7%. Regarding `CCOC(=O)c1c(-c2ccccc2)nc2ccccn12`, the inhibition is 99.4% (active). Turning to `COc1cc(C2Nc3ccccc3C(=O)N2c2ccccc2)ccc1O` (stereo unspecified), the inhibition was 27.3%. In the case of `CCOC(=O)N1CCN(c2c(NCCOC)c(=O)c2=O)CC1` it was 26.4%; in that of `Cc1c(-c2ccccc2)[n+](=O)c2c(n1[O-])CCC2`, 22.1%; in that of `Cc1ccc(N2C(=N)/C(=C3/Nc4ccccc4S3)C(c3ccccc3)C2=O)cc1` (stereo unspecified), 35.2%. With `O=C1c2ccccc2-c2cccc(NS(=O)(=O)c3ccc(C(F)(F)F)cc3)c21`, the inhibition was 23.4%. Turning to `CS(=O)(=O)N(Cc1ccccc1)c1ccc(C(=O)Nc2cccnc2)cc1`, the inhibition is 19.7%. Regarding `O=C(Nc1ccc(Cl)c(Cl)c1)Oc1ccc(NC(=O)c2ccco2)cc1`, the inhibition was 52.8% (active). As for `CC(C)Oc1ccc(Cc2cnc(N)nc2N)cc1`, the inhibition was 9.95%. Turning to `COc1cc2ccccc2c2c1CCCC2=O`, the inhibition is 27.6%.

Turning to `Cc1ccc(Oc2ccccc2/C=N/O)cc1`, the inhibition was 42.1%. As for `CC(=O)c1ccc(NC(=O)Nc2ccc(Cl)cc2)cc1`, the inhibition is 53.4% (active). In the case of `CCN(c1cccc(C)c1)S(=O)(=O)c1cccc(C(=O)O)c1` it was 26.2%; in that of `Cn1nnc(NC(=O)/C=C/c2ccco2)n1`, 35%. Regarding `Clc1ccc(OCCN2CCCCC2)cc1Cl`, the inhibition is 39.4%. In the case of `Cc1ccc2c(Cl)c(C)c(N3CCCCC3)nc2n1` it was 55.4% (active); in that of `CN1CCN(C(=S)Nc2ccc(Cl)c(Cl)c2)CC1`, 24.9%; in that of `Cc1ccc2nc(-c3ccc(NC(=O)CN(c4ccccc4C)S(C)(=O)=O)cc3)sc2c1`, 37.2%. On to `CCc1cccc(OCCN2CCCC2)c1`, for which the inhibition was 29.9%. Regarding `CC1Cc2ccccc2N1CC(=O)Nc1ccc2c(c1)OC(F)(F)O2` (stereo unspecified), the inhibition was 30.3%. In the case of `Cc1nc(NC(=O)/C=C/c2ccccc2)n[nH]1` it was 40.7%; in that of `Cc1c([N+](=O)[O-])c(C(=O)Nc2ccc3c(c2)OCCO3)nn1C`, 27.4%. For the compound `N#Cc1ccc(Oc2nc(Nc3ccc(F)cc3)nc(N3CCCC3)n2)cc1`, the inhibition is 29.6%. `COc1ccc(N=c2cc(-c3ccc(OC)cc3)oc3ccccc23)cc1`: the inhibition is 49.6%. Turning to `Fc1ccc(Nc2nc(Oc3ccccc3F)nc(N3CCCC3)n2)cc1`, the inhibition was 29.2%. On to `Brc1ccc2c(c1)OCCOCCOc1cc(Br)ccc1OCCOCCOCCO2`, for which the inhibition is 59.6% (active).

Turning to `COc1ccc(CNCCC(c2ccc(F)cc2)c2ccc(OC)cc2)cc1` (stereo unspecified), the inhibition is 65.8% (active).

The record behind these values is PubChem BioAssay AID488841 (Sanford-Burnham Center for Chemical Genomics, 2010).
